Source: PubChem BioAssay (National Center for Advancing Translational Sciences (NCATS))
Pf growth 96h – Primary qHTS for delayed death inhibitors of the malarial parasite plastid, 96 hour incubation. 320,000 compounds, 6.9% hits. P. falciparum luciferase reporter growth, 96 h. AID 504834, 2011. Potency, µM (doses to about 28.7 µM), hits mostly inhibitors
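Readout is luminescence from an integrated firefly luciferase in P. falciparum. Red cells, 2% hematocrit and 0.05% parasitemia final, were cultured with compound through two parasite generations (96 hours) at 37 C, 5% CO2.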
AMA1 RON2 block – qHTS for Inhibitors of AMA1-RON; Towards Development of Antimalarial Drug Lead: Primary Screen. Plasmodium falciparum AMA1 (3D7) - RON2 peptide interaction. AlphaScreen AMA1-biotinylated RON2 peptide binding. Potency, µM (highest dose often 58.2 µM), most hits filed as inhibitors. 360,000 compounds, 0.2% hits; further: nearly all actives have a fitted effect of over 45% in size
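AMA1 (3D7) with his tag at 25 nM final met compounds first, then biotinylated RON2 peptide at 25 nM; detection used donor plus acceptor beads, 10 µg/mL apiece, read by AlphaScreen after 30 min at room temperature.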
Pf growth 48h – Primary qHTS for delayed death inhibitors of the malarial parasite plastid, 48 hour incubation; P. falciparum luciferase growth in erythrocytes, 48 h; Potency, µM (titrated, usually from 28.7 µM), hits mostly inhibitors; 310,000 compounds, 5.9% hits; AID 504832, 2011
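Read-out is firefly luciferase luminescence from an integrated reporter in P. falciparum, so falling signal marks reduced parasite growth. Infected erythrocytes were at 2% hematocrit and 0.1% parasitemia (final) in Albumax-supplemented RPMI 1640.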
Sm TGR block – qHTS Assay for the Inhibitors of Schistosoma Mansoni Peroxiredoxins; purified TGR, DTNB reduction, TNB absorbance 405 nm; Potency, µM (titrated, usually from 114 µM), actives largely listed as inhibitors; 360,000 compounds, 3% hits; further: nearly all actives have a fitted effect of over 60% in size
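TGR 20 nM + NADPH 100 uM (dispensed conc.), cpd preinc 15 min RT; start with NADPH (500 uM addition) then DTNB (15 mM addition). Kinetic TNB absorbance, 405 nm filter. Four-parameter Hill fit across titration.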
NS1 inh – qHTS Assay for Inhibitors of Influenza NS1 Protein Function; AID 2326, 2010; Potency, µM (top dose mostly 46.1 µM); 270,000 compounds, 0.4% hits; calls by dose curve; further: actives are rising curves; nearly all actives have a fitted effect of over 50% in size
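Read-out: OD600 growth recovery of NS1-expressing budding yeast. Cells grown overnight at 30C in -URA glucose medium, washed, resuspended and diluted 1:100 in 2% galactose assay medium, pH 6.0. Same strain lacking NS1 served as positive control.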
Of the large screens only hits and unclear results are named; the others gave an inactive call. Hits are enriched below; roughly 11% of the tested compounds scored in any of these assays. Unless noted, the call rests on the fitted dose curve; in most records, active means well fitted curve in the direction sought with a large enough effect; inconclusive means small, poorly fitted or top-dose-only effect, or another doubt; inactive means no such curve, though single readings can be large; an effect the other way counts as inactive or inconclusive.

Cc1cc(O)ccc1Cl	none (no result: AMA1 RON2 block, Sm TGR block, NS1 inh)
Cc1ccc2[nH]c(CSc3nnc(NC(=O)COc4ccccc4Cl)s3)cc(=O)c2c1	none (no result: Pf growth 96h, AMA1 RON2 block, Pf growth 48h, NS1 inh)
CC(=O)N1CCc2cc(S(=O)(=O)NC(Cc3ccccc3)C(=O)NCc3ccccc3Cl)ccc21 (stereo not given)	none (no result: Pf growth 96h, AMA1 RON2 block, Pf growth 48h, NS1 inh)
CCOC(=O)CSc1nc(=O)n2ccc(C)cc2n1	none
CCOC(=O)c1ccc(NC(=O)c2sc3nc4n(c(=O)c3c2C)CCC4)cc1	Pf growth 96h 14.7µM, Pf growth 48h inconclusive
O=Cc1c(Sc2ccccc2)nc2ccccn2c1=O	Pf growth 96h 7.4µM (no result: Pf growth 48h)
CCOc1cc(CNCCCN2CCOCC2)ccc1OCC(=O)Nc1cccc2ccccc12	Pf growth 96h 2.6µM, Pf growth 48h 2.9µM
Cc1oc(=O)c(NC(=O)c2ccc(Cl)cc2)cc1C(=O)c1ccccc1	Pf growth 48h inconclusive, Sm TGR block 4µM
CCN1C(=NCCCCO)N[C@@H](c2ccccc2)C(C(=O)OC)=C1C	none (no result: AMA1 RON2 block)
COc1ccc(CN2C(=O)N(c3ccc(F)cc3)C(=O)C2CC(=O)Nc2ccccc2)cc1 (stereo not given)	none (no result: Pf growth 96h, AMA1 RON2 block, Pf growth 48h, NS1 inh)
CCN(CC)S(=O)(=O)c1ccc(N2CCOCC2)c(NC(=O)CC23CC4CC(CC(Br)(C4)C2)C3)c1	Pf growth 96h 10µM
O=C(CCCN1CCOCC1)c1ccc2c(c1)OCCO2	none
COc1cccc(NC(=O)C2CCN(C(=O)N3CC(C)Oc4ccccc43)CC2)c1 (stereo not given)	none (no result: Pf growth 96h, AMA1 RON2 block, Pf growth 48h, NS1 inh)
CCn1cc(C(=O)O)c(=O)c2cnc(N3CCN(C(=S)Nc4ccc(F)cc4)CC3)nc21	Pf growth 96h 0.93µM, Pf growth 48h inconclusive
COc1ccc(Cc2nnc(NC(=O)c3ccccc3F)s2)cc1	none
C/C(=N\Nc1ccc(S(=O)(=O)Nc2ccc(Cl)cc2)cc1[N+](=O)[O-])c1ccc(N2CCOCC2)cc1	Pf growth 96h 4.1µM, Pf growth 48h inconclusive
CC(=O)c1ccc(NC(=O)NCCc2c[nH]c3ccccc23)cc1	none (no result: Pf growth 96h, AMA1 RON2 block, Pf growth 48h, NS1 inh)
O=S(=O)(NCCc1cccs1)c1ccc(Br)cc1	none
COCCN(CC(=O)Nc1ccccc1C(F)(F)F)C(=O)/C=C/c1ccc2ccccc2n1	Pf growth 96h 15µM, Pf growth 48h inconclusive (no result: NS1 inh)
CCN(CC)c1ccc(C=C(c2nnnn2-c2ccc(C)cc2)c2nnnn2-c2ccc(C)cc2)cc1	Pf growth 96h inconclusive, Pf growth 48h 1.7µM
C#CCOCCOCCOCCNc1nc(N2CCN(C(=O)CCCCCCCCCCNC(=O)Cn3cc(C[C@@H](C)O)nn3)CC2)nc(N2CCN(C(=O)CCCCCCCCCCNC(=O)[C@@H]([C@H](C)O)n3cc(C)nn3)CC2)n1	Pf growth 96h 0.0828µM, Pf growth 48h 0.0738µM (no result: NS1 inh)
O=C(Nc1cccnc1)Nc1ccc(Cl)cc1Cl	Pf growth 48h inconclusive
CC1CCCCN1Cc1c(O)ccc2c(=O)c(-c3ccc(Br)cc3)coc12 (stereo not given)	Pf growth 96h 5.86µM, Pf growth 48h 7.38µM
O=C(CCCO)c1ccc2c(c1)OCCO2	none
O=C(Nc1ccon1)c1ccc(OC2CCCC2)cc1	Pf growth 96h 5.2µM
O=C(C1CCN(c2nc3ccc(Br)cc3s2)CC1)N1CCC2(CC1)OCCO2	Pf growth 96h 4.7µM, NS1 inh inconclusive
Cc1csc(NC(=O)CSc2nnnn2C)n1	Pf growth 96h 9.28µM
C/C=C/C(=O)Nc1cccc(C2=NOC3(C2)C[C@@H](C(N)=O)N(C(=O)C(c2ccccc2)c2ccccc2)C3)c1 (stereo not given in full)	Pf growth 96h 13.1µM, Pf growth 48h 11.7µM
Fc1ccccc1-c1ccc(/C=N/Nc2nc3ccccc3[nH]2)o1	Pf growth 96h 0.93µM, Pf growth 48h inconclusive
COc1ccc(N2CCN(Cc3csc(C)c3-c3ccc(C)cc3)CC2)cc1	AMA1 RON2 block 10µM, Pf growth 48h 10.4µM
CCN(CC)C(=O)CS(=O)(=O)CC(=O)Nc1cc(OCCOC)c(Cl)cc1Cl	Pf growth 96h inconclusive, Sm TGR block 35µM
N#Cc1ccc(-c2cccnc2)nc1SCc1ccc(Cl)c(Cl)c1	Pf growth 96h inconclusive, Pf growth 48h 9.3µM
CCc1ccc2c(c1)N(C[C@H](C)CN(C)C)c1ccccc1S2	Pf growth 96h 15.1µM, Pf growth 48h 16.9µM (no result: AMA1 RON2 block, Sm TGR block)
Cc1cccc(OCc2nc(C#N)c(NCc3ccc4c(c3)OCO4)o2)c1	none (no result: Pf growth 48h)
COC(=O)C=CC(=NNc1ccccc1)c1ccccc1	none (no result: Pf growth 96h, Pf growth 48h, Sm TGR block, NS1 inh)
C/C(=C\c1ccc(N)cc1)c1nc2ccccc2[nH]1	none
COc1ccc(CCNc2nc(-c3ccco3)cc(C(F)(F)F)n2)cc1OC	Pf growth 96h inconclusive, Pf growth 48h inconclusive
COc1ccc(-c2cc(C(=O)OC(C)C(=O)Nc3c(C)n(C)n(-c4ccccc4)c3=O)c3ccccc3n2)cc1 (stereo not given)	none
